High-throughput results from PubChem.
In the library only some 7% were active in any assay of this set; here they are far more common.
PLK1 PBD block: blocks phosphopeptide binding to human PLK1 polo-box domain | Potency, µM, for the others: max response, negative = inhibition, usual class: inhibitors | 2.8% of 360,000 active | AID 720504 | Plk1 PBD binding of FITC phosphopeptide, fluorescence polarization; note: potency is the fitted concentration of half-maximal effect; series mostly up to about 57 µM; % is set by controls: 0 for no effect and ±100 for the full control effect; nearly all actives have a fitted effect of over 65% in size
HP1b binding inh: HP1-beta chromodomain-methylated histone interaction inhibition; AlphaScreen HP1-beta / biotin-H3K9me3 peptide binding; Potency, µM (series often up to 114 µM), without a hit: at the highest dose activity change, negative = inhibition, usual class: inhibitors; 0.56% of 390,000 active; AID 540317; note: potency is the fitted concentration of half-maximal effect; nearly all actives have a fitted effect of over 70% in size
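AlphaScreen: HP1-beta (50 nM) preformed 30 min with biotin-H3(1-18)K9me3 peptide (50 nM) in PBS pH 7.4, 0.01% Tween-20. Compound added for 30 min at RT, then streptavidin donor/nickel chelate acceptor beads (10 ug/mL) for 30 min.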
BAZ2B block: inhibitors of human BAZ2B bromodomain. AlphaScreen BAZ2B-H3K14Ac peptide displacement. Potency, µM (highest dose often 114 µM), for the others: at the highest dose activity change, negative = inhibition, usual class: inhibitors. 4.4% of 360,000 active. Q9UIF8; note: potency is the fitted concentration of half-maximal effect; % is set by controls: 0 for no effect and ±100 for the full control effect; nearly all actives have a fitted effect of over 60% in size
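BAZ2B (50 nM) with biotin-H3(5-23)K14Ac peptide (50 nM) in PBS pH 7.4, 0.01% Tween-20, preformed 30 min, then compound 30 min at room temperature; top concentration 110uM. AlphaScreen streptavidin donor/nickel chelate acceptor beads (10 ug/mL final), 20 min dark, signal read.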
KAT2A inh: GCN5L2 (KAT2A) acetyltransferase inhibition; Q92830; GCN5L2 HAT assay, ThioGlo1 CoA-SH fluorescence; Potency, µM (doses to about 58.9 µM), without a hit: at the highest dose activity change, negative = inhibition, hits mostly inhibitors; 0.21% of 390,000 active; note: potency is the fitted concentration of half-maximal effect; % is set by controls: 0 for no effect and ±100 for the full control effect
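Compounds, pin-transferred from DMSO stocks, meet 20nM GCN5L2 for 15 min before the reaction begins with H3(1-25) peptide (75uM) and acetyl-CoA (70uM). Thiol-reactive ThioGlo1 reports CoA release over 20 min at room temperature.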
JMJD2A Tudor inh: JMJD2A Tudor domain (human) inhibition | O75164 | AlphaScreen JMJD2A-Tudor / H3K4me3 peptide binding | Potency, µM (series often up to 114 µM), for inactives: top-dose activity change, negative = inhibition, most hits filed as inhibitors | 4.4% of 390,000 active | AID 504339; note: potency is the fitted concentration of half-maximal effect; % is set by controls: 0 for no effect and ±100 for the full control effect; nearly all actives have a fitted effect of over 50% in size
PI5P4K alpha inh: blocks human PI5P4K alpha kinase activity; 1.2% of 330,000 active; PI5P4Kalpha enzyme, ADP-Glo luminescence, 60 min; stronger effect = lower value; AID 652105; P48426; max response, %; active = max response of -50% or lower; inconclusive = between -30% and -50%; inactive = -30% or higher; note: value at the top dose of about 77 µM; % is set by controls: 0 for no effect and ±100 for the full control effect
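ADP-Glo luminescence end-point read after a 60 min room-temperature kinase reaction of PI5P4Kalpha plus substrate, initiated with ATP at 5 microM final. Buffer: 0.038 M HEPES pH 7.4, EGTA, 0.1% CHAPS, 5% DMSO.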
* marks the source's active call; other numbers are inactive results; ? = inconclusive; · = no result shown; [ ] = remark or other dose. Unless noted, calls come from the whole dose curve; as a rule, active = well fitted curve in the direction sought with a large enough effect; inconclusive = small, poorly fitted or top-dose-only effect, or another doubt; inactive = no such curve, though single readings can be large; an effect the other way counts as inactive or inconclusive.

SMILES	PLK1 PBD block	HP1b binding inh	BAZ2B block	KAT2A inh	JMJD2A Tudor inh	PI5P4K alpha inh
CCCC(=O)n1nc(-c2ccco2)nc1SCc1ccccc1	-17%	29%	87%	-10%	41%	-1
C#Cc1ccc(NC(=O)C2(C)CCN2C(=O)CC(c2ccccc2)c2ccccc2)cc1 (stereo not drawn)	-8%	·	·	·	·	21
Cc1cc(C)cc(NC(=O)c2ccc([N+](=O)[O-])o2)c1	-24%	4%	?	-2%	?	-7
O=C(c1ccco1)N1CCN(c2ncnc3c2[nH]c2ccccc23)CC1	·	·	8%	-4%	·	·
O=C(Nc1cccc(C(F)(F)F)c1)c1cccc(NS(=O)(=O)c2ccc(O)c(C(=O)O)c2)c1	-28%	-1%	-18%	?	56µM*	-14
COC(=O)CSC1=NS(=O)(=O)c2ccccc21	3µM*	-17%	-21%	-6%	16µM*	-20
CCOC(=O)[C@]12CCC=C1N(Cc1ccccc1)C(=O)[C@H](CC(=O)NCc1ccc(C)o1)C2	-28%	·	·	·	·	-19
COc1ccc(NC(=S)NNc2ccc(S(=O)(=O)Nc3ccccc3C(=O)O)cc2[N+](=O)[O-])cc1	8.4µM*	11µM*	7.1µM*	?	?	-71*
Cc1nnc(NC(=O)CSc2nnc(-c3ccoc3C)n2CC(C)C)s1	27µM*	-6%	63%	1%	50µM*	-17
CCOC(=O)c1ccc(NC(=O)c2cc3c(=O)n(C)c4ccccc4c3n2C)cc1	·	25%	-6%	1%	-19%	·
Cc1occc(=O)c1OC(=O)Nc1ccc(Cl)c(Cl)c1	-11%	5%	-1%	-4%	25µM*	-3
O=C1NN(c2ccc(F)c(Cl)c2)C(=O)/C1=C\c1cccc(OC(=O)c2cccs2)c1	1.1µM*	?	?	-23%	79µM*	-82*
O=C(CCO)c1ccc(O)cc1	-1%	?	13µM*	-4%	20µM*	-65*
CCN(CC)CCOC(=O)c1cc(Cl)c(N)cc1OC	-10%	19%	-4%	-6%	-9%	-2
CCOC(=O)CON1C(=O)C(=O)N(OCC(=O)OCC)[C@H]2CCCC[C@H]21	4%	24%	3%	-8%	3%	0
Cc1ccc(C2CC(=O)NC(SCCC(C)C)=C2C#N)cc1 (stereo not drawn)	13µM*	?	-3%	-5%	-1%	-6
Cc1ccc(C(=O)NCCCNC(=O)c2ccco2)cc1C	2%	16%	4%	-6%	-3%	-4
Cc1ccc(Cn2c(/C=C/c3ccco3)nc3ccccc32)cc1	-2%	11%	?	-8%	-1%	-64*
Cc1ccc(C(=O)Oc2ccc(C(=O)COC(=O)C3CC(=O)N(Cc4ccco4)C3)cc2)cc1 (stereo not drawn)	?	-18%	50µM*	-18%	?	?
CC1CCCC(N2CCN(C(=O)c3ccccc3F)CC2)C1 (stereo not drawn)	-1%	40%	-2%	1%	-5%	-6
COc1cc(OC)cc(C(=O)NCC(=O)NC(C)c2ccccc2)c1 (stereo not drawn)	-5%	18%	0%	-6%	-8%	0
COc1ccc(CNC(=O)C2(C)Cc3c(-c4ccc5c(c4)OCO5)ccnc3O2)cc1OC (stereo not drawn)	-5%	·	·	·	·	3
CC(C)=CCCC1(C)C=Cc2c(O)c3c(c(CC=C(C)C)c2O1)OC12C(=CCCC1C(C)(C)O[C@@]2(C/C=C(\C)C(=O)O)C(=O)O)C3=O (stereo partly drawn)	·	·	·	35µM*	·	·
COc1ccc(/C=N/Nc2ccc([N+](=O)[O-])cc2)cc1O	21%	?	50µM*	-6%	?	2
N#Cc1c(-c2ccc(F)cc2)cc(-c2ccccc2)nc1SCC(=O)NCC(=O)O	19µM*	?	50µM*	?	79µM*	-20
NS(=O)(=O)c1ccc2nc(NC(=O)COc3ccc(Cl)cc3Cl)sc2c1	·	28%[57 µM]	3%	-18%	-3%	·
COc1cc2sc(-c3ccccc3OC)c(-c3ccc(OCCN4CCOCC4)cc3)c2cc1OC	-13%	?	·	-10%	32µM*	42
COC(=O)c1ccc(CSc2nc3scc(-c4cccs4)c3c(=O)[nH]2)o1	?	4%	·	-19%	45µM*	·
